# Source: PubChem BioAssay (Tox21)
# Values joined by “and” are separate entries in the source; they are usually repeats but may differ in a detail not shown here. Equal values may be shown once. Active and inactive are the calls of the source. Where a call stands in place of a potency, no number is given. Unless noted, calls follow the shape of the dose curve; as a rule, active = well fitted curve in the direction sought with a large enough effect in the repeat runs; inconclusive = weak or mixed curves; inactive = no such curve, though single readings can be large; an effect the other way counts as inactive or inconclusive. Positions of bridges follow the written chain, without caps; N, C: chain ends. Residues, ends and D or L forms follow the SMILES beside them.
# Assays:
# [1] = qHTS assay for small molecule agonists of the p53 signaling pathway (AID 651631; calls by dose curve; also: nearly all actives have a fitted effect of over 15% in size; also: potency is read from the fitted curve at half-maximal effect)
# Method in brief: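 Read-out is beta-lactamase FRET fluorescence measured 2 h after substrate addition at room temperature, in HCT-116 cells with a p53 response element-driven reporter exposed to compounds for 16 h at 37 °C.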
# [2] = qHTS assay for small molecules that induce genotoxicity in human embryonic kidney cells expressing luciferase-tagged ATAD5 (AID 651632); also: nearly all actives have a fitted effect of over 15% in size; also: potency is read from the fitted curve at half-maximal effect
# Method in brief: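 Reporter cells (HEK293T) express luciferase-tagged ATAD5, a protein that accumulates after DNA damage. Treat 16 hr at 37C/5% CO2, add Amplite, wait 30 min at RT, and read luminescence.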
# [3] = qHTS assay for small molecule agonists of the p53 signaling pathway - cell viability (AID 651633; calls by dose curve;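 also: p53RE-bla HCT reporter cells with a stable beta-lactamase p53 reporter; nearly all actives have a fitted effect of over 30% in size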)
# Method in brief: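 Viability counter-read: CellTiter-Glo luminescence (30 min, room temperature) in the same p53RE-bla plates. These plates had been exposed to compounds for 16 h at 37 C.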
# [4] = qHTS assay for small molecules that induce genotoxicity in human embryonic kidney cells expressing luciferase-tagged ATAD5 - cell viability (AID 651634; calls by dose curve; also: nearly all actives have a fitted effect of over 25% in size; also: potency is read from the fitted curve at half-maximal effect)
# Method in brief: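 Seeding of 2,000 HEK293T ATAD5-luciferase cells per well preceded pin-tool compound transfer. Plates sat 15.5 hr at 37C under 5% CO2, then fluorescence was read after 30 min with CellTiter-Fluor.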
# [5] = qHTS assay for small molecule disruptors of the mitochondrial membrane potential - cell viability (AID 720634; calls by dose curve;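 also: human HepG2 liver cancer cells; nearly all actives have a fitted effect of over 20% in size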)
# Method in brief: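 Measuring cytotoxicity alongside mitochondrial potential, the screen quantified ATP by luminescence in HepG2 cells after 1 hr compound incubation and a 30 min room-temperature CellTiter-Glo step.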
# [6] = qHTS assay for small molecule disruptors of the mitochondrial membrane potential (AID 720635); also: potency is read from the fitted curve at half-maximal effect
# Method in brief: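 Mitochondrial membrane potential tracked with Mito-MPS dye, red aggregates (ex 540/em 590 nm) against green monomers (ex 490/em 535 nm). Compound treatment 1 hr at 37C, dye 30 min in HepG2.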
# [7] = qHTS assay to test for compound auto fluorescence at 590 nm (red) in HepG2 cells (AID 720674)
# Method in brief: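 1 hr compound incubation on HepG2 cells, 37 C, 5% CO2; plate read ex 540 nm / em 590 nm; intensities reported as Rose Bengal sodium equivalents.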
# [8] = qHTS assay to test for compound auto fluorescence at 535 nm (green) in HepG2 cells (AID 720675)
# [9] = qHTS assay to test for compound auto fluorescence at 460 nm (blue) in HEK293 cells (AID 720678)
# Method in brief: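 Blue-channel (Ex/Em 405/460 nm) intensity measured in HEK293 cultures after overnight compound exposure at 37C; signal expressed relative to triamterene. Cells plated 2,000 per well in 10% dialyzed FBS medium and allowed 4-5 hr to attach.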
# [10] = qHTS assay to test for compound auto fluorescence at 590 nm (red) in HEK293 cells (AID 720679)
# Method in brief: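 Red-channel autofluorescence (Ex/Em 540/590 nm; Rose Bengal sodium reference) was measured after overnight 37C, 5% CO2 exposure of attached HEK293 cells, 2,000 per well in medium with 10% dialyzed FBS.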
# [11] = qHTS assay to test for compound auto fluorescence at 535 nm (green) in HEK293 cells (AID 720680)
# [12] = qHTS assay to test for compound auto fluorescence at 460 nm (blue) in HEK293 cell free culture (AID 720681)
# Method in brief: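 Blue fluorescence (Ex 405/Em 460 nm, triamterene-equivalent) was read immediately after pin transfer of compound or DMSO into medium (DMEM, 10% FBS) without cells.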
# [13] = qHTS assay to test for compound auto fluorescence at 535 nm (green) in HEK293 cell free culture (AID 720682)
# Method in brief: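 Fluorescein serves as the green reference fluorophore; each compound's intrinsic emission at 535 nm (excitation 485 nm) is reported as an equivalent amount of that dye, measured in serum-containing DMEM without cells.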
# [14] = qHTS assay to test for compound auto fluorescence at 590 nm (red) in HEK293 cell free culture (AID 720683)
# Method in brief: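 Red-channel autofluorescence of compounds in culture medium (DMEM, 10% FBS), no cells, measured at 540/590 nm. Rose Bengal sodium is the reference fluorophore for equivalence.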
# [15] = qHTS assay to test for compound auto fluorescence at 590 nm (red) in HepG2 cell free culture (AID 720684)
# Method in brief: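 Plate contents were MEM with 10% FBS plus test compound or DMSO, no cells. Fluorescence was recorded with 540 nm excitation and 590 nm emission.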
# [16] = qHTS assay to test for compound auto fluorescence at 460 nm (blue) in HepG2 cell free culture (AID 720685)
# Method in brief: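 Compound (23 nL) or DMSO pinned into cell-free MEM with 10% FBS; blue fluorescence read at 405/460 nm excitation/emission, expressed as auto-fluorescence equivalency to triamterene.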
# [17] = qHTS assay to test for compound auto fluorescence at 535 nm (green) in HepG2 cell free culture (AID 720686)
# [18] = qHTS assay to test for compound auto fluorescence at 460 nm (blue) in HepG2 cells (AID 720687)
# Method in brief: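 Blue-channel autofluorescence (Ex/Em 405/460 nm, triamterene-equivalent) was measured after 1 hr compound exposure at 37 C, 5% CO2. Cells were HepG2, plated overnight at 37 C in MEM plus 10% FBS.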
# [19] = target: Glucocorticoid receptor (Homo sapiens) (UniProt P04150); assay: qHTS assay to identify small molecule agonists of the glucocorticoid receptor (GR) signaling pathway (AID 720691; active = well fitted activation curve with a large enough effect in the signal ratio in the repeat runs, not every such curve was filed as active; inconclusive = weak or mixed curves, or effect the other way; inactive = no such curve, though single readings can be large or run the other way; the % refers to the signal ratio; also: potency is read from the fitted curve at half-maximal effect); conditions: GR-bla HeLa, beta-lactamase reporter ratio, 18 h; activation: at 62.4 µM (top of the series)
# Sequence of Glucocorticoid receptor (Homo sapiens) (P04150 whole entry, looked up): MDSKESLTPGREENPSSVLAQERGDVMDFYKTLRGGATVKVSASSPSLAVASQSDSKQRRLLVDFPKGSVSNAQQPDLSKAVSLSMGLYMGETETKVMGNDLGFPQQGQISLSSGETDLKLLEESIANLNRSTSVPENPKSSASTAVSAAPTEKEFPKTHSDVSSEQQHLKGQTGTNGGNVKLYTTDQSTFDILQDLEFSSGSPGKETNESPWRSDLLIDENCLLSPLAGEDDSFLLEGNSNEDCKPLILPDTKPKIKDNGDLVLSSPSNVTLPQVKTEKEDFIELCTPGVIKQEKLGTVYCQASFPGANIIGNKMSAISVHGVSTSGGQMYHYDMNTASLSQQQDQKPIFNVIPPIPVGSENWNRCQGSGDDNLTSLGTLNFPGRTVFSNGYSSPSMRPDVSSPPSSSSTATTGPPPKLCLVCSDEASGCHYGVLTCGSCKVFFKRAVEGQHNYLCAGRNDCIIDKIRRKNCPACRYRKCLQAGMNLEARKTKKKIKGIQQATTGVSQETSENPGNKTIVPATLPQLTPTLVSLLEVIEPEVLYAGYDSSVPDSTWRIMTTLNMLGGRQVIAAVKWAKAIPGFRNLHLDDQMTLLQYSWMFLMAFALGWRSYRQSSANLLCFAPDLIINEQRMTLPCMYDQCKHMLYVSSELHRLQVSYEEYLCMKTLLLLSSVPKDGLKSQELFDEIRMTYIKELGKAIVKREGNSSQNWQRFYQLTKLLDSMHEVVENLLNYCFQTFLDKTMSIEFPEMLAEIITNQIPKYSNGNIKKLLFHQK
# Method in brief: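 Reporter read-out: fluorescence intensity following 2 h room-temperature LiveBLAzer B/G FRET substrate loading. Prior step: GR-bla HeLa cells held 4 h, then treated 18 h at 37 C.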
# [20] = target: Glucocorticoid receptor (Homo sapiens) (UniProt P04150); assay: qHTS assay to identify small molecule antagonists of the glucocorticoid receptor (GR) signaling pathway (AID 720692; active = well fitted inhibition curve with a large enough effect in the signal ratio in the repeat runs, not every such curve was filed as active; inconclusive = weak or mixed curves, or effect the other way; inactive = no such curve, though single readings can be large or run the other way; the % refers to the signal ratio)
# Method in brief: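 Dexamethasone (5 nM final) stimulated a stably integrated GRE-beta-lactamase reporter in HeLa cells during 18 h co-incubation with compounds; signal was quantified as fluorescence intensity of B/G FRET substrate after 2 h.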
Compound,Potency [1],Potency [2],Potency [3],Potency [4],Potency [5],Potency [6],Potency [7],Potency [8],Potency [9],Potency [10],Potency [11],Potency [12],Potency [13],Potency [14],Potency [15],outcome [16],Potency [17],outcome [18],Potency [19],Potency [20]
NCCCC[C@H](NC(=O)[C@@H]1CCCN1C(=O)[C@@H]1CSSC[C@H](NC(=O)CNC(=O)CNC(=O)CN)C(=O)N[C@@H](Cc2ccc(O)cc2)C(=O)N[C@@H](Cc2ccccc2)C(=O)N[C@@H](CCC(N)=O)C(=O)N[C@@H](CC(N)=O)C(=O)N1)C(=O)NCC(N)=O (H-GGGCYFQNCPKG-NH2; disulfide 4-9),inactive,inactive,inactive,inactive,inactive,inactive,inactive,inactive,inactive,inactive,inactive,inactive,inactive,inactive,inactive,inactive,inactive,inactive,inactive,inactive
CCOC(=O)[C@H](CCc1ccccc1)N[C@@H](C)C(=O)N1CC2(C[C@H]1C(=O)O)SCCS2,inactive,inactive,inactive,inactive,inactive,inactive,inactive,inactive,inactive,inactive,inactive,inactive,inactive,inactive,inactive,inactive,inactive,inactive,,inactive
O=C(c1cc2ccccc2o1)N1CCN(Cc2ccccc2)CC1,inactive,inactive,inactive,inactive,inactive,inactive,inactive,inactive,,inactive,inactive,inactive,inactive,inactive,inactive,inactive,inactive,inactive,inactive,
CCN(CC)c1ccc(N=Nc2ccc(S(=O)(=O)N(C)C)cc2)c(S(=O)(=O)NCC[n+]2ccccc2)c1,inactive,inactive,inactive,inactive,inactive,inactive,inactive,inactive,inactive,inactive,inactive,inactive,inactive,inactive,inactive,inactive,inactive,inactive,inactive,inactive
COc1ccc(CCNCC(O)COc2cccc(C)c2)cc1OC (stereo not given),inactive,inactive,inactive,inactive,inactive,inactive,inactive,inactive,inactive,inactive,inactive,inactive,inactive,inactive,inactive,,inactive,inactive,inactive,inactive
CC(=O)OC[C@H]1O[C@@H](O[C@H]2[C@H](O)[C@@H](OC(=O)c3ccccc3C(=O)O)[C@H](O)O[C@@H]2COC(C)=O)[C@H](O)[C@@H](OC(=O)c2ccccc2C(=O)O)[C@@H]1O,inactive,inactive,inactive,inactive,inactive,inactive,inactive,inactive,inactive,inactive,inactive,inactive,inactive,inactive,inactive,inactive,inactive,inactive,,inactive
CCOC(=O)Cc1cccc(-c2cc(CCCCCCc3ccc(O[C@H]4O[C@H](COC(C)=O)[C@@H](OC(C)=O)[C@H](OC(C)=O)[C@@H]4OC(C)=O)c(-c4cccc(CC(=O)OCC)c4)c3)ccc2O[C@H]2O[C@H](COC(C)=O)[C@@H](OC(C)=O)[C@H](OC(C)=O)[C@@H]2OC(C)=O)c1,inactive,inactive,inactive,inactive,inactive,inactive,inactive,inactive,inactive,inactive,inactive,inactive,inactive,inactive,inactive,,inactive,inactive,inactive,
O=C(O)c1ccc(OCCn2ccnc2)cc1,inactive,inactive,inactive,inactive,inactive,inactive,inactive,,inactive,inactive,inactive,inactive,inactive,inactive,inactive,inactive,inactive,inactive,,
CC(=O)[C@]1(O)Cc2c(O)c3c(c(O)c2[C@@H](O[C@H]2C[C@H](N)[C@H](O)[C@H](C)O2)C1)C(=O)c1c(O)cccc1C3=O,944 nM (active) and 2.37 µM (active),750 nM (active) and 944 nM (active),inactive,10.6 µM (active) and 11.9 µM (active),inactive,441 nM (active) and 5.31 µM (active),inactive,,inactive,inactive,inactive,inactive,inactive,inactive,inactive,inactive,,inactive,10.7 µM [inconclusive] (active) and 23.9 µM [inconclusive] (active),
CCCCCCCCCCCCCCCCCCOP(=O)([O-])OC1CC[N+](C)(C)CC1,inactive,inactive,inactive,inactive,inactive,inactive,inactive,inactive,inactive,inactive,inactive,inactive,inactive,inactive,inactive,,inactive,inactive,inactive,inactive
C[N+](C)(CCCCCC[N+](C)(C)C1c2ccccc2-c2ccccc21)C1c2ccccc2-c2ccccc21,inactive,inactive,inactive,inactive,inactive,inactive,inactive,inactive,inactive,inactive,inactive,inactive,inactive,inactive,inactive,inactive,inactive,inactive,inactive,inactive
NC[C@@H]1O[C@H](O[C@H]2[C@@H](O)[C@H](O[C@@H]3[C@@H](O)[C@H](N)C[C@H](N)[C@H]3O[C@H]3O[C@H](CO)[C@@H](O)[C@H](O)[C@H]3N)O[C@@H]2CO)[C@H](N)[C@@H](O)[C@@H]1O,inactive,inactive,inactive,inactive,inactive,inactive,inactive,inactive,inactive,inactive,inactive,inactive,inactive,inactive,inactive,inactive,inactive,inactive,,inactive
